Our source for the growth values is PubChem BioAssay (NCI).

Compounds without any hit were thinned out: in the full panel of roughly 83,000, 20% have a hit.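 Single-concentration screen, 48 h exposure, 96-well plates. Endpoint: percent growth. Below 10 = active.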 A number with no mark means an inactive call. Activity calls are given as the source filed them.

This experiment concerns T-47D breast. Put plainly: NCI-60 one-dose screen, 48 h (100 = growth as untreated, 0 = no growth, -100 = all killed). Particulars: 10 µM unless noted. As for the experimental part: Growth inhibition of the T-47D human tumor cell line is measured as a screen for anti-cancer activity. Cells are grown in 96 well plates and exposed to the test compound for 48 hours. Compounds are tested at a single concentration, which is 10^-5 M for most compounds. The reported endpoint is percent growth (GI% or GIPRCNT), where numbers from 0 - 100% represent growth inhibition, and numbers from -100% - 0 represent cell death. For example, a value of 40 represents 60% growth inhibition. A value of 0 means no net growth occurred over the course of the experiment. A value of -40 indicates 40% of cells at the beginning of the experiment died by the end of the experiment. A value of -100 means all cells are dead at the end of the experiment.
NCI-60 Human Tumor Cell Lines Screen was performed using the standard one-dose NCI protocol, which is described in more detail at https://dtp.cancer.gov/discovery_development/nci-60/default.htm.
Compounds with GIPRCNT values below 10 were considered active. Activity score was based on GIPRCNT using the following formula: […]
Score is 0 for GIPRCNT values of 100 or above, 50 for GIPRCNT values of 0, and 100 for GIPRCNT values of -100.
As to `C#CCn1c(C)cc(C)c(C#N)c1=O`, the growth was 101%.
The value for `COc1ccc(/C=C/C(=O)NCCO)cc1` was 89.8%; that for `N=c1c(S(=O)(=O)c2ccccc2)cc2c(=O)n3ccccc3nc2n1C1CCCC1` was 79.8%; that for `C=C1C(=O)O[C@H]2[C@H]1CC/C(COC(=O)NCc1cc3ccccc3[nH]1)=C\CC[C@@]1(C)O[C@@H]21` was -43.1% (active).
The same measure for `CC(C)(C)c1[nH]nc2c1C(c1cc3ccccc3[nH]c1=O)Nc1cc(C(=O)OCc3ccccc3)ccc1N2` (stereo not given): 36.7%; for `Fc1ccc(Nc2ccc3c(OCCCN4CCOCC4)cccc3n2)cc1F`: 78%; for `COc1cc2c(cc1OC)C(=O)/C(=C/c1cc(-c3ccc4c(c3)OCO4)n[nH]1)C2`: -4.12% (active).
Take `C=C(C)[C@@H]1CC[C@]2(c3nnc(-c4ccncc4)o3)CC[C@]3(C)[C@H](CC[C@@H]4[C@@]5(C)CCC(=O)NC(C)(C)[C@@H]5CC[C@]43C)[C@@H]12`: the growth is 100%.
On to `COc1ccc(NC(=O)c2ccoc2COc2ccccc2)cc1`, for which the growth was 95.1%.
The value for `Nc1c(C(=O)Nc2cccc3ccccc23)sc2nc3c(cc12)CCCC3` was 55.7%; that for `COC(=O)[C@]12CC[C@@H](C)[C@H](C)[C@@H]1C1=CC[C@@H]3[C@@]4(C)C=C(O)C(=O)C(C)=C4CC[C@@]3(C)[C@]1(C)CC2` was 5.51% (active); that for `CC(=O)OC(C)COc1ccc(-c2ccccc2)cc1` (stereo not given) was 88.6%.
The value for `Cc1cc(Cl)nc(N(CCNc2ccnc3cc(Cl)ccc23)Cc2ccco2)n1` was -14.7% (active); that for `CCN1CCN(C(=O)[C@]23CC[C@@H](C)[C@H](C)[C@H]2C2=CC[C@@H]4[C@@]5(C)C/C(=C/c6cccc(OC)c6OC)C(=O)C(C)(C)[C@@H]5CC[C@@]4(C)[C@]2(C)CC3)CC1` was 18.2%.
The value for `N#Cc1c(-c2ccc(O)cc2)c2c(N)nn(-c3ccccc3)c2[nH]c1=O` was 112%; that for `Cc1ccc2c(c1)c(-c1nc(-c3c[nH]c4ncccc34)cs1)cn2C` was 45.3%; that for `CCN1CCN(C(=O)[C@]23CCC(C)(C)C[C@H]2C2=CC[C@@H]4[C@@]5(C)CC/C(=N/O)C(C)(C)[C@@H]5CC[C@@]4(C)[C@]2(C)CC3)CC1` was 36.6%.
In the case of `O=c1c(CNc2ccc(S(=O)(=O)Nc3ncccn3)cc2)coc2ccccc12`, the growth is 81.1%.
The value for `O=C1CN(c2ccccc2)C(=O)C1C(=O)Nc1ccc(Cl)c(Cl)c1` (stereo not given) was 12.7% [100 µM]; that for `COc1ccc(-c2cc(/C=C/C(=O)c3ccc(N)cc3)[nH]n2)cc1` was 21%.
Consider `CC(=O)Nc1cc(F)cc(C(F)(F)F)c1Cl`, for which the growth is 96.7%.
The value for `N#CC1=C(N)Oc2c(c(N)nn2-c2ccccc2)C1c1ccc(Cl)cc1Cl` (stereo not given) was 77.6%; that for `N#C/C(=C\c1ccc(-c2ccc(Br)cc2)o1)c1nc(-c2cccs2)cs1` was 40%; that for `C=C(C)[C@@H]1CC[C@]2(C)[C@H](CC=C3[C@@H]4CC(C)(C)CC[C@]4(C(=O)OC)CC[C@]32C)[C@@]1(C)CC/C(N)=N/O` was 6.99% (active).
As to `CN(C)c1ccc(N=C2C=CC(=O)C=C2)cc1`, the growth is 60.6%.
For the compound `Cc1ccnc2c(OCc3ccccc3)cccc12`, the growth was 72.8%.
The same measure for `COc1ccc(C2c3ccccc3NC(=O)N2C2CCN(C)CC2)c(OC)c1` (stereo not given): 100%.
Take `N#C/C(=C\c1ccc(-c2ccc(Br)cc2)o1)c1nc(-c2ccco2)cs1`: the growth is -26.4% (active).
As to `Clc1cc(Cl)cc(Nc2ccc3c(OCCCN4CCOCC4)cccc3n2)c1`, the growth is 60.4%.
The value for `Cn1cc(-c2csc(-c3cn(CCN)c4ccccc34)n2)c2cccnc21` was 20%.
`CCCCCCCCNc1cccc2c1C(=O)c1ccccc1C2=O`: the growth is 94.5%.
The same measure for `O=C1c2ccccc2C(=Cc2ccccc2)c2ccccc21`: 29.4%; for `N#CC1=C(N)Oc2ccc3ccccc3c2C1c1ccccc1` (stereo not given): 40.8%.
The same measure for `COc1cccc(NC(=O)c2sc3nc4c(cc3c2N)C(=O)CCC4)c1`: 51.9%.
As to `C/C(=C(/c1ccccc1)c1ccc(N2C(=O)c3cccc4c(NCc5ccccc5)ccc(c34)C2=O)cc1)c1ccccc1`, the growth was 76%.
As for `Cn1cc(-c2csc(-c3cn(CCN)c4ccc(F)cc34)n2)c2cccnc21`, the growth was 19%.
The value for `Cc1cc(N2CCCCC2)nc(N(CCCNc2ccnc3cc(Cl)ccc23)Cc2ccco2)n1` was 26.9%; that for `Oc1ccc(CCC2CCCC(CCc3ccc(OCCF)cc3)N2)cc1` (stereo not given) was 72.8%.
Consider `COc1cc(-c2c(C#N)c(-c3cccs3)nc3c2c(-c2ccccc2)nn3-c2ccccc2)ccc1O`, for which the growth is 56.8%.
For `N#C/C(=C\c1ccc(-c2ccccc2)o1)c1nc(-c2ccco2)cs1`, the growth is -26% (active).
